Records with an inconclusive call do not appear. A number with no mark means an inactive call. Calls follow the shape of the full dose curve.
assay: qHTS assay to identify small molecule agonists of the endoplasmic reticulum stress response signaling pathway - cell viability counter screen (AID 1159517); conditions: ESRE-bla HeLa viability, CellTiter-Glo luminescence, 5 h; series mostly up to 61 µM; activity change, negative = cytotoxicity: at the top concentration; also: nearly all actives have a fitted effect of over 50% in size
Text: U.S. Tox21 Program National Center for Advancing Translational Sciences [NCATS] NIH Chemical Genomics Center [NCGC] U.S. Environmental Protection Agency [EPA] National Institutes of Environmental Health Sciences [NIEHS] National Toxicology Program [NTP] U.S. Food and Drug Administration [FDA] Tox21 Assay Overview: Endoplasmic Reticulum (ER) plays an important role in cellular signaling, protein folding/maturation, stress response, lipid biosynthesis, calcium storage and release etc. Under stress conditions, proteins in ER misfold or unfold, and leading to the expression of ER stress responsive genes. ER stress has been associated with a variety of pathophysiological conditions such as cancer, inflammation, neurodegenerative diseases, diabetes, ischemic heart disease etc. To identify the compounds that induce ER stress response, an ER stress reporter cell line, CellSensor ESRE-bla HeLa (Life Technologies, Carlsbad, CA) containing a beta-lactamase reporter gene under control of the Endoplasmic reticulum Stress Response Element (ESRE) was used to screen Tox21 10K compound library. The cytotoxicity of the Tox21 compound library against the ESRE-bla HeLa cell line was tested in parallel by measuring cell viability using the CellTiter-Glo assay in the same wells.
Tox21 Assay Protocol Summary: ESRE-bla HeLa cells were dispensed at 1,500 cells/6 uL of assay medium per well into black wall/clear-bottom 1536-well plates using a Multidrop Combi (ThermoFisher Scientific, Waltham, MA) dispenser. After the assay plates were incubated at 37 C and 5% CO2 for an overnight, 23 nL of compounds dissolved in DMSO, positive controls or DMSO only was transferred to the assay plate by a Pintool station (Kalypsys, San Diego, CA). The assay plates were incubated at 37 C and 5% CO2 for 5 hr. One uL of LiveBLAzer B/G FRET substrate (Life Technologies) was added using a FRD (Flying Reagent Dispenser, Aurora Discovery, San Diego, CA) and the plates were incubated at room temperature for 2 hr. Fluorescence intensity (405 nm excitation, 460 nm and 530 nm emissions) was measured using an Envision plate reader (PerkinElmer, Shelton, CT). For cytotoxicity, 4 ul/well of CellTiter-Glo reagent was added into the assay plates using an FRD. After 30 min incubation at room temperature, the luminescence intensity was measured using a ViewLux plate reader (PerkinElmer).
% is scaled to controls: 0 for no effect and ±100 for the full control effect.

**Q.** With `c1ccc(SCCSc2ccccc2)cc1` as the molecule, how does the “activity change, negative = cytotoxicity” value read?
**A.** -15.3%

**Q.** Which “activity change, negative = cytotoxicity” value does the source give for `COc1ccc(NC(C)=O)cc1` here?
**A.** 5.91% [at 78.8 µM]

**Q.** With `CC(=O)O[C@H](CC(=O)[O-])C[N+](C)(C)C` as the molecule, how does the “activity change, negative = cytotoxicity” value read?
**A.** 2.06%

**Q.** With `CC(C)N1C(=O)c2ccccc2C1=O` as the molecule, how does the “activity change, negative = cytotoxicity” value read?
**A.** 7.33%

**Q.** Which “activity change, negative = cytotoxicity” value does the source give for `CNC(=O)c1c(I)c(NC(=O)CCCCC(=O)Nc2c(I)c(C(=O)O)c(I)c(C(=O)NC)c2I)c(I)c(C(=O)O)c1I` here?
**A.** 1.86%

**Q.** For `CC(C=O)Cc1ccc(C(C)C)cc1` (stereo not given), which “activity change, negative = cytotoxicity” value is on record?
**A.** -11.1%

**Q.** With `c1ccc2cnncc2c1` as the molecule, how does the “activity change, negative = cytotoxicity” value read?
**A.** 0.436%

**Q.** For `NS(=O)(=O)c1cc2c(cc1C(F)(F)F)NC(Cc1ccccc1)NS2(=O)=O` (stereo not given), which “activity change, negative = cytotoxicity” value is on record?
**A.** 3.6%

**Q.** For `CCCC(=O)O[C@]1(C(=O)CCl)[C@@H](C)C[C@H]2[C@@H]3CCC4=CC(=O)C=C[C@]4(C)[C@@]3(F)C(=O)C[C@@]21C`, which “activity change, negative = cytotoxicity” value is on record?
**A.** 22.6%

**Q.** With `CCC(=O)Nc1cccc(N)c1` as the molecule, how does the “activity change, negative = cytotoxicity” value read?
**A.** 0.303%

**Q.** Which “activity change, negative = cytotoxicity” value does the source give for `NS(=O)(=O)c1cc2c(cc1Cl)NC(CSCc1ccccc1)=NS2(=O)=O` here?
**A.** -1.55%

**Q.** For `CC(C)CCCC(C)CCCC(C)CCCCC(C)CCCC(C)CCCC(C)C` (stereo not given), which “activity change, negative = cytotoxicity” value is on record?
**A.** -10.1%

**Q.** For `C=C(C)C(=O)NCCC[N+](C)(C)C`, which “activity change, negative = cytotoxicity” value is on record?
**A.** 9.29%

**Q.** Which “activity change, negative = cytotoxicity” value does the source give for `Fc1ccccc1-c1ccccc1` here?
**A.** -19.9% [at 78.8 µM]

**Q.** With `CCCCCCCCCCC1CO1` (stereo not given) as the molecule, how does the “activity change, negative = cytotoxicity” value read?
**A.** 8.25%

**Q.** With `CCN(CC)S(=O)(=O)c1ccc(C(=O)O)cc1` as the molecule, how does the “activity change, negative = cytotoxicity” value read?
**A.** -29.1%

**Q.** Which “activity change, negative = cytotoxicity” value does the source give for `CC(C)(C)N(CCO)CCO` here?
**A.** 2.53% [at 78.8 µM]

**Q.** Which “activity change, negative = cytotoxicity” value does the source give for `C=CC(=O)N1CCOCC1` here?
**A.** -11.5%

**Q.** For `CCC(C)OC(=O)N1CCCCC1CCO` (stereo not given), which “activity change, negative = cytotoxicity” value is on record?
**A.** -10.1%

**Q.** With `COc1nc(C)nc(N)n1` as the molecule, how does the “activity change, negative = cytotoxicity” value read?
**A.** 13.9%

**Q.** With `Cc1ncc(CSSCc2cnc(C)c(O)c2CO)c(CO)c1O` as the molecule, how does the “activity change, negative = cytotoxicity” value read?
**A.** -5.99%

**Q.** With `O=C1C(CCS(=O)c2ccccc2)C(=O)N(c2ccccc2)N1c1ccccc1` (stereo not given) as the molecule, how does the “activity change, negative = cytotoxicity” value read?
**A.** -0.323%

**Q.** For `CC(C)(C)OC(=O)N1C[C@@H](F)C[C@H]1C(=O)O`, which “activity change, negative = cytotoxicity” value is on record?
**A.** -0.441% [at 78.8 µM]

**Q.** Which “activity change, negative = cytotoxicity” value does the source give for `C[N+](C)(C)CC[N+]1(C)Cc2c(Cl)c(Cl)c(Cl)c(Cl)c2C1` here?
**A.** 3.6%

**Q.** Which “activity change, negative = cytotoxicity” value does the source give for `CC(C)=CC(=O)O` here?
**A.** -8.62%

**Q.** For `O=C(O)/C=C/c1ccc(Cn2ccnc2)cc1`, which “activity change, negative = cytotoxicity” value is on record?
**A.** -9.58%

**Q.** Which “activity change, negative = cytotoxicity” value does the source give for `CCCc1ccccc1O` here?
**A.** 26.7%

**Q.** For `Cn1ccc2cc3c(cc21)CCN3C(=O)Nc1cccnc1`, which “activity change, negative = cytotoxicity” value is on record?
**A.** 16.8% [at 28.5 µM]

**Q.** With `CO[Si](OC)(OC)OC` as the molecule, how does the “activity change, negative = cytotoxicity” value read?
**A.** -4.11%

**Q.** Which “activity change, negative = cytotoxicity” value does the source give for `O=c1[nH]c(=O)n([C@H]2O[C@H](CO)[C@@H](O)[C@@H]2O)cc1/C=C\Br` here?
**A.** 4.96%

**Q.** With `NC(=O)c1c(Cl)cccc1Cl` as the molecule, how does the “activity change, negative = cytotoxicity” value read?
**A.** -6.39%

**Q.** Which “activity change, negative = cytotoxicity” value does the source give for `CC(=O)OC(C)(C)C` here?
**A.** 5.34%

**Q.** Which “activity change, negative = cytotoxicity” value does the source give for `COC(=O)C1=C(C)NC(C)=C(C(=O)OCC(C)=O)C1c1ccccc1[N+](=O)[O-]` (stereo not given) here?
**A.** 5.11%

**Q.** With `C=CCOc1nc(OCC=C)nc(OCC=C)n1` as the molecule, how does the “activity change, negative = cytotoxicity” value read?
**A.** 0.657%

**Q.** Which “activity change, negative = cytotoxicity” value does the source give for `C[C@H]1O[C@@H](n2cc(F)c(=O)[nH]c2=O)[C@H](O)[C@@H]1O` here?
**A.** 1.85%

**Q.** Which “activity change, negative = cytotoxicity” value does the source give for `O=c1[nH]c2ccccc2c(=O)n1CCCl` here?
**A.** -10.4%

**Q.** Which “activity change, negative = cytotoxicity” value does the source give for `CCc1cc(S(=O)(=O)O)c2cc(C(C)C)cccc1-2` here?
**A.** -0.105%

**Q.** Which “activity change, negative = cytotoxicity” value does the source give for `CC(C)(C)CC(C)(C)N` here?
**A.** -23.7%

**Q.** For `NS(=O)(=O)c1cc(C2(O)NC(=O)c3ccccc32)ccc1Cl` (stereo not given), which “activity change, negative = cytotoxicity” value is on record?
**A.** 8.37%

**Q.** For `CC(C)(C)C(=O)/C=C/c1ccc(Cl)cc1`, which “activity change, negative = cytotoxicity” value is on record?
**A.** -1.97%
